Compound activity as filed in PubChem.
NPC1 prom act = qHTS Assay for NPC1 Promoter Activators; Huh7 NPC1 promoter luciferase reporter, 24 h; Potency, µM (titrated, usually from 9.22 µM), hits mostly activators; 320,000 compounds, 2.4% hits; AID 485313, 2010; note: nearly all actives have a fitted effect of over 60% in size
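Stably transfected Huh7 (NPC1 promoter→luciferase), 1500 cells/well in Opti-MEM + 10% FBS, 2 h settle, then compound 24 h at 37 °C. Luminescence after 10 min with Amplite reagent.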
Rab9 promoter act = qHTS Assay for Rab9 Promoter Activators. Huh7 Rab9 promoter-luciferase reporter, luminescence, 24 h. Potency, µM (top dose mostly 9.22 µM), actives largely listed as activators. 320,000 compounds, 2.8% hits. AID 485297, 2010; note: nearly all actives have a fitted effect of over 60% in size
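Quantitative HTS format; Huh7 Rab9-luciferase reporter cells (1500/well) receive compound 2 h post-plating, incubate 24 h at 37 °C, then get luciferase reagent for 10 min before luminescence reading.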
ELG1 repair inh = qHTS screen for small molecules that inhibit ELG1-dependent DNA repair in human embryonic kidney (HEK293T) cells expressing luciferase-tagged ELG1. HEK293T ELG1-luciferase reporter, luminescence, 16 h; DNA damage induced by 5-fluorouridine. Potency, µM (titrated, usually from 46.1 µM), most hits filed as inhibitors. 330,000 compounds, 2.3% hits. AID 504467, 2011; note: nearly all actives have a fitted effect of over 55% in size
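Step one: seed 2,000 cells per well. Step two: pin-transfer compound or DMSO alongside 5-fluorouridine. Step three: incubate 16 hr, 37 °C, 5% CO2. Step four: add ONE-Glo, wait 30 min, read luminescence.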
SMN2 splice up = qHTS Assay for Enhancers of SMN2 Splice Variant Expression | 210,000 compounds, 2.8% hits | HEK293 SMN2-luciferase splicing reporter, luminescence, 30-36 h | AID 1458, 2008 | Potency, µM (titrated, usually from 46.1 µM), hits mostly activators; note: nearly all actives have a fitted effect of over 55% in size
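HEK293 cells carry an SMN2 minigene-luciferase reporter in which exon 7 inclusion puts luciferase in frame. Cells were seeded at 2000 cells/well, attached for 10-12 hours, then exposed to compounds for 30-36 hours at 37C before ONE-Glo luminescence.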
ELG1 genotox = qHTS screen for small molecules that induce genotoxicity in human embryonic kidney (HEK293T) cells expressing luciferase-tagged ELG1; HEK293T ELG1-luciferase reporter, luminescence, 16 h; Potency, µM (doses to about 46 µM), hits mostly activators; 330,000 compounds, 1.3% hits; AID 504466, 2011; note: nearly all actives have a fitted effect of over 60% in size
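HEK293T cells expressing luciferase-tagged ELG1 were exposed to compound or DMSO vehicle for 16 hr at 37 °C and 5% CO2. Luciferase activity was then measured with ONE-Glo after 30 min at room temperature.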
FLuc counter = qHTS profiling assay for firefly luciferase inhibitor/activator using purifed enzyme and Km concentrations of substrates (counterscreen for miR-21 project) | purified FLuc, Km substrates, luminescence inhibition | Potency, µM (titrated, usually from 57.5 µM), usual class: inhibitors | 360,000 compounds, 6.9% hits | AID 588342, 2011; note: nearly all actives have a fitted effect of over 55% in size
Target sequence (P08659 whole entry, looked up): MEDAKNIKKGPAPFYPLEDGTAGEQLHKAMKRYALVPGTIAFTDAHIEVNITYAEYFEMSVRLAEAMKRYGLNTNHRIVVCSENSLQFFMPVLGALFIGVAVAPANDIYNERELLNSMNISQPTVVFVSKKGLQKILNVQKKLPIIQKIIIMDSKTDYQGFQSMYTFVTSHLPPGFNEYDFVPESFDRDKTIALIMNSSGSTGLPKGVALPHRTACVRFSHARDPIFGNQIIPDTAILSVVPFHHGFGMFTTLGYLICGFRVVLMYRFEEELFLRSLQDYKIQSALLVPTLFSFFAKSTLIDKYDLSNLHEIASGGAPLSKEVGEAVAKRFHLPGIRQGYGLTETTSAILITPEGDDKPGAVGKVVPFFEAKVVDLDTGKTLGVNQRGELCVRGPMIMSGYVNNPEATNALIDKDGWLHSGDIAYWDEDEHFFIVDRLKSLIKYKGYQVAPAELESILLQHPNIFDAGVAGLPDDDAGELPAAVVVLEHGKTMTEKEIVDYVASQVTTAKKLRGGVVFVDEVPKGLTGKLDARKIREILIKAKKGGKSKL
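Purified P. pyralis luciferase (10nM final) with 10uM D-luciferin and 10uM ATP (Km levels) in 50mM Tris acetate pH 7.5, 10mM Mg acetate, 0.01% Tween-20, 0.05% BSA; qHTS 6-point titration, ~60 µM downward; luminescence read.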
Hits are given with their value; 0 = inactive; ? = inconclusive; - = no result shown. A selection: hits, their analogues and other compounds. The true share with any hit is near 9.2%. Calls come from the whole dose curve; as a rule, active = well fitted curve in the direction sought with a large enough effect; inconclusive = small, poorly fitted or top-dose-only effect, or another doubt; inactive = no such curve, though single readings can be large; an effect the other way counts as inactive or inconclusive.

SMILES	NPC1 prom act	Rab9 promoter act	ELG1 repair inh	SMN2 splice up	ELG1 genotox	FLuc counter
O=S1(=O)C=C(Sc2nc3cc(Cl)ccc3o2)c2ccccc21	0	0	21µM	-	0	0
Cc1ccc(C)c2[nH]c(=O)c(CN(CC3CCCO3)C(=O)NC3CCCCC3)cc12 (stereo not given)	0	0	8.2µM	0	0	0
Cc1ccccc1CC(=O)N1CC(C)OC(C)C1 (stereo not given)	0	0	0	-	0	0
COc1ccc(Cc2noc(-c3ccc([N+](=O)[O-])cc3)n2)cc1OC	0	0	18µM	-	0	0
C/C(=N\NC(=O)c1cc(Cl)ccc1O)c1ccc(Br)s1	4µM	3.5µM	?	4µM	0	6.7µM
O=[N+]([O-])c1cccc(CSc2nnc3ccccn23)c1	0	0	0	0	0	0
Cc1nnc(NC(=O)c2ccc(S(=O)(=O)N(C)Cc3ccccc3)cc2)o1	0	0	0	0	0	0
O=C(COc1ccc(Cl)cc1Cl)Nc1ccc(Cl)cn1	0.45µM	?	?	11µM	1.2µM	0.3µM
CC1CCN(C(=O)Nc2ccc3nsnc3c2)CC1	?	4.5µM	0	0	?	13µM
COC(=O)c1cc(/C=C/c2ccccc2)[nH]n1	?	?	?	-	0	17µM
Cc1cccc(/C=N/NC(=O)c2ccc3c(c2)OCCO3)c1O	0.891µM	0.501µM	?	-	0.13µM	0.379µM
Cc1cccc(N=Cc2cc(Br)cc(Cl)c2O)c1	0	0	0	0	0	?
CC[C@]12c3[nH]c4cc(CCC(=O)N(C)C)ccc4c3CCN1C(=O)[C@@H](CC(=O)NCc1ccco1)C[C@@H]2C(=O)N1CCN(C(=O)C2CC2)CC1	-	-	0	-	0	-
COc1cc(-c2cc(=O)c3ccccc3o2)ccc1O	0	?	?	?	15µM	?
C=CC(=O)N1CCCC(Nc2nc(Nc3ccc(N(C)C(=O)CC)cc3C)nc3nc[nH]c23)C1 (stereo not given)	-	-	0	-	0	-
O=c1ncn(-c2ccc(F)cc2)c2ncccc12	0	0	0	0	0	0
Cc1ccc(C)c(S(=O)(=O)Nc2ccccc2C(=O)Nc2cc(C)on2)c1	0	0	26µM	0	0	0
CCOC(=O)c1sc(NC(=O)c2ccc(OC)cc2)nc1C	0	0	?	0	?	?
CCCc1ccc(-c2cc(C(=O)N3CCN(c4ccccn4)CC3)c3ccccc3n2)cc1	?	?	?	-	?	0.11µM
CN(C)c1ccc(CNc2ccc3c(c2)ncn3C)cc1	0	0	?	0	?	?
CCOC(=O)C(C)n1cnc2c(oc3ccccc32)c1=O (stereo not given)	0	0	0	0	0	0
CCOc1ccc(Cn2c(CNS(=O)(=O)c3cccs3)nc3cccnc32)cc1	-	-	-	-	-	0
COc1ccc(NC(=O)CSc2ccccc2)c(OC)c1	?	4µM	?	22µM	0	27µM
CCOc1cc(/C=C2/C(=N)N3C(=NC2=O)SN=C3S(=O)(=O)C(C)C)ccc1OC(=O)c1ccco1	0	0	0	-	0	0
c1ccc2sc(-c3ccncc3)nc2c1	3.16µM	2.82µM	?	-	?	15.1µM
SMILES	NPC1 prom act	Rab9 promoter act	ELG1 repair inh	SMN2 splice up	ELG1 genotox	FLuc counter
CC(CN1CCC(n2nccc2NC(=O)CCCc2ccccc2)CC1)c1ccccc1 (stereo not given)	0	0	0	-	0	0
COc1ccc(-n2sc3ccc(F)cc3c2=O)cc1	?	3.5µM	?	-	0	?
CC1OC(n2cc(F)c(=O)[nH]c2=O)C(O)C1O (stereo not given)	-	-	-	0	-	-
C/C(=N\NC(=O)c1cc(-c2ccccc2C)nc2ccccc12)c1cccnc1	0	0	0	-	0	0
Cc1cccc(C(=O)O/N=C(\N)c2ccc(Cl)cc2)c1	0.4µM	1.8µM	?	-	?	1.9µM
COC(=O)c1c(NC(=O)CN2CCC3(O)CCCCC3C2c2ccc(F)cc2)sc(C)c1C (stereo not given)	0	0	0	0	0	0
O=C(NC(=S)Nc1ccccn1)c1ccco1	2.24µM	2µM	?	10µM	?	21.3µM
CC(C)CN(C(=O)c1ccc([N+](=O)[O-])s1)c1c(N)n(Cc2ccccc2)c(=O)[nH]c1=O	0	0	0	-	0	0
Nc1ccc(N=Nc2ccccc2)c(N)c1	-	-	-	28.2µM	-	-
COc1ccc2c(c1OC)C(=O)OC2Nc1nc(-c2cc3cc(Br)ccc3oc2=O)cs1 (stereo not given)	2µM	1.4µM	?	-	?	21µM
COc1ccc(NC(=S)NC(NC(=O)c2cccc(Cl)c2)C(Cl)(Cl)Cl)c([N+](=O)[O-])c1 (stereo not given)	0	0	16µM	0	0	0
Cc1nc2c(C(=O)N(C)Cc3ccccc3)c[nH]n2c(=O)c1Cc1ccc(Cl)cc1	-	-	-	0	-	?
COc1ccc(/C=N/NC(=O)c2cc(-c3ccccc3)nc3ccccc23)c(C(=O)O)c1OC	0	0	0	-	0	7.6µM
CCOC(=O)c1c(NC(=O)C2=C(C)NC(=S)NC2c2ccccc2C(F)(F)F)sc(C)c1C (stereo not given)	0	0	23.1µM	0	0	0
CC(NCc1ccc(F)cc1)C(=O)Nc1cc(S(=O)(=O)N2CCCCC2)ccc1Cl (stereo not given)	0	0	0	0	0	0
Cc1ccc(CNC(=O)C(CC(C)C)N2Cc3ccccc3C2=O)cc1 (stereo not given)	-	-	-	-	-	0
